# From PubChem BioAssay AID504607 (Sanford-Burnham Center for Chemical Genomics, 2011)
# Among all 6,200 compounds or so, about 4,800 (77%) were called active. So high a share suggests a set chosen from earlier hits. The list is a sample of the results. Values without a mark were called inactive.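 The calls were made as follows: active = mean inhibition at 8 µM reaching about 37%, which flags the compound as non-specific (limit read from the data); inactive = the rest.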
# Assay: luminescence decrease from intact luciferase reporter – cell-based, single concentration, SaOS-2, counter-screen for Mdm2/MdmX interaction inhibitor project, confirmation (AID 504607);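 also: p53-null SaOS-2 cells with luciferase driven by a doxycycline-inducible promoter; compound on cells about two nights before reading with doxycycline added after day one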
# Conditions: SaOS-2 full-length luciferase counterscreen, at 8 µM, active compounds read high
row,SMILES,inhibition
1,O=C(/C=C/c1ccc(OCc2c(F)cccc2Cl)cc1)N1CCOCC1,27.7%
2,O=C(Nc1ccncc1)c1c(F)cccc1F,38.9% (active)
3,OCCCNc1nccc(-c2cc(Nc3cccc(Cl)c3)ncn2)n1,53.2% (active)
4,CCOC(=O)c1c(NC(=O)c2ccc(S(=O)(=O)N(C)CC3CCCO3)cc2)sc2c1CC(C)(C)NC2(C)C (configuration not stated),62.7% (active)
5,Cc1nnnn1/C(=C\c1ccccc1)C(=O)OCC(=O)N1CC2(C)CC1CC(C)(C)C2 (configuration not stated),53.4% (active)
6,C=CCn1c(C)cc(C(=O)CN2C(=O)c3ccccc3C2=O)c1C,103% (active)
7,Cc1c(CN2CCC(CO)(CCOc3ccccc3)CC2)[nH]c2ccc(Cl)cc12,53.7% (active)
8,COc1cc(N=Cc2c(O)[nH]c3ccccc23)cc(OC)c1OC,47% (active)
9,Cc1cc(=O)oc2cc(OCC3CC(c4ccccc4Cl)=NO3)ccc12 (configuration not stated),117% (active)
10,NC(N)=N/N=C/c1ccc(OCc2ccc(Cl)cc2Cl)cc1,50.2% (active)
11,Oc1c(CN2CCN(c3ccc(F)cc3)CC2)cc(Cl)c2cccnc12,25.7%
12,O=C1[C@H]2[C@@H](c3ccc(F)cc3)N3C(=O)N(c4ccc(C(F)(F)F)cc4)C(=O)[C@@]3(Cc3ccccc3)[C@H]2C(=O)N1C1CCCCC1,48.6% (active)
13,c1ccc(C2CCC(N3CCC(N4CCCCC4)CC3)CC2)cc1 (configuration not stated),38.2% (active)
14,COc1cccc(-c2nnc(NC(=O)c3ccc(S(=O)(=O)N(CC(C)C)CC(C)C)cc3)o2)c1,24.3%
15,Cc1nnc(NC(=O)Nc2ccc(Cl)c(Cl)c2)s1,33.4%
16,Fc1ccccc1/C=C1\CCCC2=C1Nc1ncnn1C2c1ccccc1F (configuration not stated),3.26%
17,CC1(C)CC(N2CCN(C(c3ccccc3)c3ccccc3)CC2)=CC(=[N+]2CCCCC2)C1,55.6% (active)
18,COc1ccc(/C=C/C(=O)Nc2ccc(C34CC5CC(CC(O)(C5)C3)C4)cc2)cc1OC,85.7% (active)
19,CCOC(=O)c1c(-c2cccc(C)c2)csc1NC(=O)c1c(-c2ccccc2)noc1C,52.8% (active)
20,CC(NC(=O)c1ccc(N2CCNCC2)c([N+](=O)[O-])c1)C12CC3CC(CC(C3)C1)C2 (configuration not stated),56.5% (active)
21,O=C(NCC#CCSc1nnc(-c2cccc3ccccc23)o1)c1cccs1,22.6%
22,CCCc1nc(NCc2ccc3c(c2)OCO3)c2nnn(Cc3ccccc3Cl)c2n1,91.5% (active)

row,SMILES,inhibition
1,CCc1ccc(-c2cc3c(=O)n(CC(=O)NCCCN4CCN(Cc5ccccc5)CC4)nc(C)n3n2)cc1,60.8% (active)
2,Cc1cc(NC(=O)/C=C/C(=O)N(c2ccccc2C)C(C(=O)NC2CCCC2)c2ccc(F)cc2)no1 (configuration not stated),28.7%
3,N#Cc1cccc(NC(=O)COC(=O)c2ccccc2C(=O)c2ccc(Cl)c([N+](=O)[O-])c2)c1,50.4% (active)
4,COc1ccc(Nc2ncnc3ccc(Br)cc23)c(OC)c1,24.3%
5,CCOc1cc(C(=O)N2CCc3cc(OC)c(OC)cc3C2)ccc1OC(F)F,86.4% (active)
6,CCCC(=O)Nc1nc2ccc(NC(=O)c3cccnc3)cc2s1,108% (active)
7,O=C(CCl)Nc1cccc(CP(=O)(c2ccccc2)c2ccccc2)c1,27.6%
8,Cc1ccc2nc(-c3ccc(Br)cc3)cn2c1,133% (active)
9,N#CC1=C(N)Oc2cc(O)ccc2C1C1CCCCC1 (configuration not stated),56.5% (active)
10,O=C(Nc1ccc2c(c1)OCCO2)C1CCCC1,88.1% (active)
11,FC(F)(F)c1ccc(CN2C[C@@H]3C(c4ccccc4)C4(c5ccccc5)CC3(C4)[C@H]2c2ccccc2)cc1 (some centres not stated),27.2%
12,CC1CCCCC1NC(=O)/C(C#N)=C/C=C/c1ccccc1[N+](=O)[O-] (configuration not stated),57.2% (active)
13,Cc1cc(C)c2[nH]c(=O)c(CN(Cc3ccccc3)C(=S)NCCCN(C)C)cc2c1,58.1% (active)
14,Cc1cc(C(=O)COc2ccccc2[N+](=O)[O-])c(C)n1-c1cccc(S(=O)(=O)N2CCOCC2)c1,89.8% (active)
15,N=c1n(CCc2ccccc2)c2ccccc2n1Cc1ccccc1F,69.7% (active)
16,CCCc1nc2c(c(=O)c3ccccc3n2C)c(=O)n1C1CCCCCC1,63.9% (active)
17,Cn1c(=O)n(C)c2cc(C(=O)Nc3ccc4c(c3)OCO4)ccc21,56.6% (active)
18,CCn1cc(CN2CCC(C(=O)Nc3cccc(-c4cccc(Cl)c4)c3)CC2)c(C)n1,74.2% (active)
19,CC(NC(=O)Nc1ccccc1)C(c1cccs1)N1CCN(c2ccccc2)CC1 (configuration not stated),58% (active)
20,CCSc1nsc(NC(=O)Nc2cccc(C(C)=O)c2)n1,41% (active)
21,CCOC(=O)/C(=C\c1ccc([N+](=O)[O-])cc1)C(=O)c1cc(C(C)=O)c(Nc2ccccc2)s1,50.6% (active)
22,CCN(CC)c1ccc(/C=N/Nc2nc(C)cc(C)n2)c(O)c1,38.6% (active)

row,SMILES,inhibition
1,O=C(CSc1cccc2cccnc12)N/N=C/c1cccnc1,68.1% (active)
2,CC1CCN(C(=O)c2ccc(S(=O)(=O)Cc3cc(F)ccc3F)c([N+](=O)[O-])c2)CC1,44.1% (active)
3,Cc1ccc2nc(-c3ccncc3)cc(C(=O)Nc3ccc4c(c3)OCCO4)c2c1,44.2% (active)
4,COc1cccc2sc(N(CCCN(C)C)C(=O)C(c3ccccc3)c3ccccc3)nc12,24.8%
5,COc1ccc2sc(-c3ccc(S(C)(=O)=O)cc3)c(C#Cc3cncn3C)c2c1,44.8% (active)
6,Cc1ccc(-c2nc3ccccc3[nH]2)cc1NC(=O)c1sc2ccccc2c1Cl,18.5%
7,COc1ccc(CS(=O)/C(Cl)=C(/Cl)C(=O)Nc2ccc(OC)nc2)cc1 (configuration not stated),-0.43%
8,O=C1NC[C@@H](c2ccccc2)OC(=O)[C@H](Cc2ccc(F)cc2)CC/C=C/C[C@H]1CC(=O)N(CCO)Cc1ccccc1,79% (active)
9,O=c1oc2ccccc2cc1-c1cn(-c2ccccc2)c(=S)[nH]1,38.4% (active)
10,Cc1cccc(NC(=O)c2nc(S(=O)(=O)Cc3ccccc3)ncc2Cl)c1,50.9% (active)
11,COc1cc(NS(=O)(=O)c2ccc3ccccc3c2)c2ncccc2c1,22.5%
12,COc1cc(NC(=O)c2ccccc2NS(=O)(=O)c2ccc(Cl)s2)cc(OC)c1,40.5% (active)
13,COC(=O)c1c(NC(=O)COc2ccc(Cl)cc2Cl)sc2c1CC(C)(C)NC2(C)C,3.07%
14,O=[N+]([O-])c1ccccc1S(=O)(=O)Nc1cccc2cccnc12,56.4% (active)
15,O=[N+]([O-])c1c(NCCO)cc(Sc2nc3ccccc3s2)c2nonc12,50.4% (active)
16,COc1ccc(-c2cn[nH]c2-c2ccc(OC)cc2)cc1,35.1%
17,CCCCCCCCCCOC(=O)Cn1c(COc2ccc(C)cc2)[n+](C)c2ccccc21,59.5% (active)
18,Cc1cc2cc3c(cc2nc1SCC(=O)Nc1c(C)cccc1C)CCC3,60.3% (active)
19,O=[N+]([O-])c1ccc(Oc2ccc(F)cc2Br)c2ccncc12,16%
20,Oc1ccccc1N1CCN(c2ncnc3sc(-c4ccccc4)cc23)CC1,58.6% (active)
21,Cc1[nH]c(=O)c(C(=O)/C=C/c2ccccc2)c2c1CCCC2,53.3% (active)
22,COc1ccc(-c2nc(-c3ccccc3)no2)c(OC)c1,95.8% (active)

row,SMILES,inhibition
1,Nc1nonc1-c1nc2ccccc2n1Cc1ccc(F)cc1,71.9% (active)
2,CC[C@H]1CN2CCc3cc(OC)c(OC)cc3[C@@H]2C[C@@H]1C[C@H]1NCCc2cc(OC)c(OC)cc21,51.2% (active)
3,CC(Nc1nc(N2CCCC2)nc2ccccc12)c1ccccc1 (configuration not stated),88.5% (active)
4,Cn1nc(-c2ccccc2)c(CSc2cccc(Cl)c2)c1Cl,51.5% (active)
5,CCN(CC)c1ccc(/C=N/NC(=O)c2cnccn2)c(O)c1,37.9% (active)
6,CCOc1ccc(S(=O)(=O)Nc2cccc(C(=O)NCC3(N4CCCCC4)CCCCC3)c2)cc1,56.1% (active)
7,NC(N)=Nc1nc(-c2ccccc2)c2cc(Cl)ccc2n1,53.4% (active)
8,COc1cc(NC(=O)c2cncc(-c3ccc(C#N)cc3)c2)cc(C(=O)Nc2cccc(C(F)(F)F)c2)c1,21.1%
9,NC(=O)c1sc2nc3c(c(-c4ccccc4)c2c1N)CCC3,43.5% (active)
10,COc1cc(/C=N/NC(=O)Nc2ccccc2)ccc1OCCOc1ccccc1C,62.6% (active)
11,COc1cc(OC)c2c(-c3cccc(-c4cccc(N)c4)c3)cc(=O)oc2c1,50.1% (active)
12,COc1cc(NC(=O)c2[nH]cnc2C(N)=O)cc(C(=O)Nc2cccc(C(F)(F)F)c2)c1,50% (active)
13,CC[C@]1(C(=O)OC)[C@H]2C(=O)N(Cc3ccccc3)C(=O)[C@H]2[C@H]2CN=C(SCc3ccc(Cl)cc3)N21,52.2% (active)
14,COc1ccc(C(C(=O)NC2CCCCC2)N(C(=O)CCl)c2ccccc2Cl)cc1 (configuration not stated),78.5% (active)
15,COc1ccc(C2CC(c3ccccc3)=NN2C(=O)c2ccc(Cl)c([N+](=O)[O-])c2)cc1 (configuration not stated),62.6% (active)
16,CC(C)Cc1nc(Nc2ccc(S(=O)(=O)N3CCCC3)cc2)c2nnn(Cc3ccccc3)c2n1,24.1%
17,CC[C@]1(O)CC2CN(CCc3c([nH]c4ccccc34)[C@@](C(=O)OC)(c3cc4c(cc3OC)N(C=O)[C@H]3[C@@](O)(C(=O)OC)[C@H](OC(C)=O)[C@]5(CC)C=CCN6CC[C@]43[C@@H]65)C2)C1 (some centres not stated),102% (active)
18,O=C(NCC1CCCO1)c1cc2c([nH]c3ccccc32)c(-c2ccc(F)cc2)n1 (configuration not stated),74.8% (active)
19,CC(Nc1nc(C(F)(F)F)nc2ccccc12)c1cccs1 (configuration not stated),50.3% (active)
20,Cc1ccc(-n2[nH]c(C)c(/C=N/NC(=O)c3cccc([N+](=O)[O-])c3)c2=O)cc1C,46.2% (active)
21,COc1ccc(CNC(=O)C(c2ccc(O)cc2)N(Cc2ccco2)C(=O)c2snc(C(N)=O)c2N)cc1 (configuration not stated),88.8% (active)
